# From PubChem BioAssay
# EBI2 block = EBI2 (human) antagonism; EBI2 beta-arrestin recruitment, luminescence, 7a,25-OHC stimulated; inhibition, % at 5 µM; 360,000 compounds, 0.81% hits; in the data active = inhibition above about 38%;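 also: enzyme fragment complementation signal reports receptor beta-arrestin coupling in cells; 0% = agonist plus DMSO wells and 100% = wells without agonist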
# AHR act = activators of human aryl hydrocarbon receptor; AHR-responsive luciferase reporter cells, luminescence; activation, % at 5 µM; 320,000 compounds, 2.5% hits; in the data active = activation above about 47%;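 also: 0% = vehicle wells and 100% = reference agonist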
# SENP8 block-1 = inhibitors of human SENP8 protease | recombinant SENP8, Nedd8 substrate fluorescence | inhibition, % at 20 µM | 360,000 compounds, 0.64% hits; in the data active = inhibition mostly above about 40%, no sharp cut-off; inactive = mostly below about 27%
# SENP6 inh = SENP6 protease inhibition; Q9GZR1; Recombinant SENP6 catalytic domain, aminoluciferin luminescence; inhibition, % at 10 µM; 330,000 compounds, 1.8% hits; AID 2599;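 active = inhibition above about 50% at the single tested dose, limit read from the data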;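 also: plate controls were DMSO wells with enzyme for no effect and DMSO wells lacking enzyme for full effect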
# SENP7 block = inhibitors of human SENP7 protease | recombinant SENP7, Z-RLRGG-aminoluciferin luminescence, 40 min | Q9BQF6 | 330,000 compounds, 1.5% hits | inhibition, % at 5 µM;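 active = inhibition above about 50% at the single test dose, limit read from the data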;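 also: plate controls were DMSO with enzyme for no effect and no enzyme buffer wells for full effect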
# SENP8 block-2 = blocks the human protease SENP8. purified SENP8, Z-RLRGG-aminoluciferin cleavage, luminescence. inhibition, % at 10 µM. 330,000 compounds, 1.2% hits; in the data active = inhibition above about 50%
# SENP8 conf = confirmation of human SENP8 protease inhibitors; inhibition, % at 12.5 µM; AID 488912; Recombinant SENP8, Z-RLRGG-aminoluciferin luminescence, 60 min; shares compounds with SENP7 block; 6,200 compounds, 40% hits;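 active = mean inhibition across replicates above about 50%, limit read from the data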
# SENP6 confirm = confirmation of human SENP6 protease inhibitors; shares compounds with SENP7 block; recombinant SENP6, Z-RLRGG-aminoluciferin luminescence; inhibition, % at 12.5 µM; 6,200 compounds, 58% hits; AID 488915
# SENP7 conf = confirmation of human SENP7 protease inhibitors. inhibition, % at 12.5 µM. shares compounds with SENP7 block. 6,200 compounds, 69% hits. recombinant SENP7, Z-RLRGG-aminoluciferin luminescence, 40 min
# Casp3 SENP sel = inhibits human caspase-3 in SENP selectivity test | purified caspase-3, Z-DEVD-aminoluciferin luminescence, 60 min | 6,200 compounds, 60% hits | inhibition, % at 12.5 µM | shares compounds with SENP7 block | AID 488918;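 active = mean inhibition above about 50%, limit read from the data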;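 also: plate controls were enzyme with DMSO for no effect and wells without caspase-3 for full effect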
# Luc interf = interferes with luciferase luminescence in SENP counter-screen; shares compounds with SENP7 block; Pre-incubated SENP8/Z-RLRGG-aminoluciferin, luciferase luminescence interference; inhibition, % at 12.5 µM; 6,200 compounds, 39% hits;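 active = mean inhibition above about 50% when retested at one dose, limit read from the data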;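 also: plate controls were DMSO wells with completed reaction for no effect and substrate without enzyme for full effect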
# Starred values were filed as active, the others as inactive; . = not tested or not shown. Sampled rows, rich in hits. Any-hit rate of the full collection: about 5%.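 The calls were made as follows, unless noted: active = mean inhibition above about 50% in the one-dose retest (limit read from the data); inactive = the rest.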
SMILES,EBI2 block,AHR act,SENP8 block-1,SENP6 inh,SENP7 block,SENP8 block-2,SENP8 conf,SENP6 confirm,SENP7 conf,Casp3 SENP sel,Luc interf
COc1ccc(CCN=C(N)NS(=O)(=O)c2cc(F)ccc2OC)cc1,-7.8,3.8,6.2,-0.5,4.1,4.4,.,.,.,.,.
O=C(/C=C/c1ccc(OC2CSC2)cc1)c1ccccc1,-3.9,5.7,11.3,37.8,55.3*,53.9*,-1.6,14.7,6.0,-7.1,25.6
COc1ccc(-n2ncc3c2CC(C)(C)CC3NC(=O)CCCN2CCCC2=O)cc1 (configuration not stated),-3.0,1.5,3.0,4.9,10.7,-2.0,.,.,.,.,.
CCC1(c2ccccc2)NC(=O)N(CC(=O)N(C)Cc2c(F)cccc2Cl)C1=O (configuration not stated),-3.8,-2.8,3.6,-15.1,-2.5,2.8,.,.,.,.,.
CC(=O)/C(N=Nc1ccc(C(=O)O)cc1)=C(\C)O,-4.7,-1.7,25.5,76.2*,66.6*,44.2,57.9*,58.5*,86.7*,91.7*,72.7*
O=[N+]([O-])c1cc(NCCO)c(N2CCCCCC2)c2nonc12,-4.7,-0.4,15.5,56.0*,12.3,44.2,-2.1,2.1,-2.5,-3.0,-2.9
CN(C)c1ccc(C=Nc2ccccc2C(N)=O)cc1,-2.0,31.2,-274.2,92.8*,96.4*,89.0*,45.2,89.6*,100.8*,95.1*,31.8
Cc1ccc(S(=O)(=O)N/N=C/c2cccn2-c2ccc(Cl)cc2)cc1,9.3,1.4,24.8,7.0,3.5,10.7,.,.,.,.,.
Cc1ccnc(NC(=O)c2ccc3c(c2)OCO3)c1,-6.2,18.2,-1.3,68.9*,91.8*,80.1*,6.4,87.0*,98.5*,95.5*,87.0*
Cc1ccccc1NCc1nc2ccccc2n1C,-5.1,78.5*,2.4,84.9*,86.3*,78.3*,82.9*,84.3*,97.9*,93.3*,56.3*
Nc1ccc2nc(-c3ccccc3)cnc2c1,-5.5,4.1,-369.1,67.1*,42.4,52.5*,41.1,67.6*,88.0*,73.8*,71.0*
O=C(O)c1ccc(C(=O)C(=O)c2ccccc2)cc1,-1.2,5.5,15.3,66.4*,16.7,37.9,42.8,40.2,79.9*,84.7*,67.2*
Cc1ccc(C(O)C(=O)c2ccco2)cc1 (configuration not stated),-7.8,0.5,10.8,2.5,74.8*,-7.7,-25.2,-18.1,-12.4,-11.8,-8.0
N#C/C(=N/Nc1ccc([N+](=O)[O-])cc1)C(=N)N1CCCCC1,5.9,.,29.8,.,.,.,.,.,.,.,.
O=S1(=O)N=C(Nc2nc3c(s2)CCCC3)c2ccccc21,-8.0,57.1*,9.2,85.8*,76.5*,77.3*,82.7*,77.5*,93.9*,86.1*,51.7*
COc1cc(/C=C/C(=O)N2CCN(c3ccccn3)CC2)cc(OC)c1OC,16.0,-1.0,-10.5,1.8,-2.9,2.9,.,.,.,.,.
N#Cc1ccc(Oc2ccc(C#N)c(C#N)c2)cc1C#N,-7.2,.,7.8,.,.,.,.,.,.,.,.
O=C(Nc1ccc2nc(-c3cccnc3)[nH]c2c1)c1ccccc1F,-8.0,-19.3,-61.6,-24.5,2.6,-11.7,.,.,.,.,.
